# This is one part of a sample in which hits are shown more often than they occur.
# Bead autofluor: flagged as autofluorescent in microsphere protease counterscreen; AID 624483; 3.1% of 360,000 active; fluorescence intensity (no concentration beside the values); compound autofluorescence counterscreen, microsphere flow cytometry; active compounds read high; in the data active means fluorescence intensity above about 16000; inconclusive means no clear call, values can overlap the other calls
# Anthrax LF inh2: anthrax lethal factor protease inhibition; P15917; multiplex microsphere protease cleavage assay, LF; inhibition, % at 10 µM; 0.12% of 360,000 active; AID 588501; further: plate controls were buffer without enzyme for full effect and enzyme alone for no effect
# TcdB inh: blocks C. difficile toxin B glycohydrolase activity; inhibition, % at 9.99 µM; 0.24% of 350,000 active; TcdB glycohydrolase enzymatic assay, plate reader; P18177; in the data active means inhibition above about 10%
# BoNT-F LC inh: inhibitors of Botulinum neurotoxin F light chain protease; 0.22% of 360,000 active; inhibition, % at 10 µM; Multiplex microsphere protease cleavage assay, flow cytometry; in the data active means inhibition above about 35%, passing the limit was not always enough; inconclusive means no clear call, values can overlap the other calls; further: plate controls were buffer without enzyme for full effect and enzyme alone for no effect
# BoNT-A LC inh2: inhibitors of Botulinum neurotoxin A light chain protease. 0.17% of 360,000 active. inhibition, % at 10 µM. multiplex microsphere protease substrate cleavage, flow cytometry; further: plate controls were buffer without enzyme for full effect and enzyme alone for no effect
# The depositor's hits bear a star; ? = inconclusive; nt = no result shown. Unless noted, no stated cut-off is given here; in the data, active means inhibition above about 30%; inconclusive means no clear call, values can overlap the other calls; inactive means below that.
SMILES,Bead autofluor,Anthrax LF inh2,TcdB inh,BoNT-F LC inh,BoNT-A LC inh2
O=C(CN1C(=O)COc2ccccc21)N(Cc1ccccc1)Cc1ccccn1,22246*,0,nt,4,?
Cc1ccc(S(=O)(=O)NCC[C@@H]2CC[C@H](NC(=O)c3cnccn3)[C@H](CO)O2)cc1,nt,nt,-2,nt,nt
COc1ccc(Cn2c(C)cc3c(c2=O)C(c2cccs2)C(C#N)=C(N)O3)cc1OC (stereo unspecified),16938*,-17,nt,20,15
O=C(NCCCN1CCOCC1)c1cccs1,19558*,-5,nt,5,?
N#CC1=C(N)Oc2n[nH]c(-c3ccccc3)c2C1c1cccc(OC(=O)N2CCOCC2)c1 (stereo unspecified),16755*,-4,nt,-6,-2
CCNC(=O)[C@@H]1[C@@H](CO)[C@@H]2Cn3c(ccc(-c4ccccc4F)c3=O)[C@@H]2N1C,nt,nt,0,nt,nt
COc1ccc(NC(=O)N(C)C[C@H]2Oc3c(NC(=O)Nc4c(C)noc4C)cccc3C(=O)N([C@@H](C)CO)C[C@H]2C)cc1,nt,nt,1,nt,nt
Cc1cccc(N2C(=O)CC(N3CCN(c4cccc(C(F)(F)F)c4)CC3)C2=O)c1 (stereo unspecified),20300*,0,nt,-2,?
CC(NC(=O)Nc1ccc(Cl)cc1)C1CCCO1 (stereo unspecified),2068,0,1,-3,0
CC(C)CC(=O)Nc1nnn(C)n1,18519*,-7,nt,7,4
Cc1cc(C(=O)COC(=O)C2=NNC(=O)CC2)c(C)n1-c1ccccc1,19448*,-9,1,2,1
S=C(c1cn(Cc2ccccc2)c2ccccc12)N1CCOCC1,4438,2,17*,0,-1
Oc1c(C=C2N=c3ccccc3=N2)sc(=S)n1C1CCCCC1,2417,33*,1,22,70*
Cc1cc(C)nc(SC(C)C(=O)Nc2ccc(S(N)(=O)=O)cc2)n1 (stereo unspecified),21604*,1,nt,2,?
O=C(NCC[C@@H]1CC[C@H](NC(=O)c2ccc3c(c2)OCO3)[C@@H](CO)O1)Nc1cc(F)ccc1F,nt,nt,0,nt,nt
O=C(Nc1ccc2oc(-c3ccccc3)nc2c1)c1cc(-n2cnnc2)ccc1Cl,4432,-8,1,-10,0
CC1CC2(CC(C)(C(=O)CSc3nc4ccccc4s3)OC2=O)C(=O)O1 (stereo unspecified),23789*,0,nt,-3,-3
O=[N+]([O-])c1ccc(/C=N/n2c(COc3ccccc3)n[nH]c2=S)cc1,5892,-2,nt,-7,0
CCOC(=O)C1CCCN(c2c(N3CCOCC3)c(=O)c2=O)C1 (stereo unspecified),4540,-3,2,-12,-1
COC(=O)c1ccc(/C=N\N2CCN(Cc3ccc(C)cc3)CC2)cc1,16594*,-8,1,-3,?
CC1=C(C(=O)NCc2ccccc2)C(c2ccc(C)o2)n2ncnc2N1 (stereo unspecified),20601*,1,nt,2,?
Cc1c(N=Cc2ccc(Br)s2)cccc1[N+](=O)[O-],23875*,0,nt,-2,0
CCCc1ccc(C(=O)N2CCN(c3ccccc3OCC)CC2)cc1,25022*,0,1,-8,-3
CCOC(=O)N1CCN(C(=O)C2CCC(=O)N2C(C)C)CC1 (stereo unspecified),22385*,0,nt,1,4
COc1ccc(NC(=O)CSc2nc3ccccc3c3nc4ccccc4n23)cc1,2453,-1,0,-17,-1
SMILES,Bead autofluor,Anthrax LF inh2,TcdB inh,BoNT-F LC inh,BoNT-A LC inh2
CCOc1cc(C2c3c(n[nH]c3C)C(=O)N2c2ccc(C)cc2)ccc1O (stereo unspecified),23172*,-1,nt,2,1
Cc1ccccc1CN1CCCNC1=O,10623,-2,nt,0,1
C[C@H](CO)N1C[C@H](C)[C@@H](CN(C)C(=O)C2CCCCC2)OCCCC[C@H](C)Oc2ccc(NC(=O)NC3CCCCC3)cc2C1=O,nt,nt,-7,nt,nt
O=C(Nc1ccc(NS(=O)(=O)c2ccccc2)cc1)c1ccccc1,4015,-12,-1,-20,-3
Cc1ccc(Cn2ccc(NC(=O)c3cc(-c4cccs4)on3)n2)cc1,25079*,0,nt,-6,-3
Cc1ccc(NC(=O)c2ccc(C)cc2)cc1,4318,-4,3,-9,0
COc1ccccc1-c1nn2c(-c3ccco3)nnc2s1,21284*,2,1,4,3
CCCn1nnnc1-c1cc(Cl)cc(Cl)c1,10923,1,1,0,0
C=CCOC(=O)C1=C(C)NC(C)=C(C(=O)OCC=C)C1/C=C/c1ccccc1,3810,-4,nt,-6,0
COc1ccc(C(=O)O/N=C(\N)Cc2ccc(Cl)cc2)cc1OC,3250,7,nt,-4,0
Cc1ccc(C(=C2C3C=CC2C2C(=O)NC(=O)C32)c2ccc(C)cc2)cc1 (stereo unspecified),20213*,-1,nt,3,1
CC(NC(=O)C1CCCN(C(=O)N(C)C)C1)c1ccccc1 (stereo unspecified),20508*,-2,nt,-2,0
Cn1c(=O)c2c(ncn2CC(=O)OCc2ccccc2)n(C)c1=O,?,0,nt,12,-2
CC(=O)Nc1cccc(NC(=O)c2cccc(S(=O)(=O)N3CCN(Cc4ccccc4)CC3)c2)c1,nt,nt,-5,nt,nt
C[C@@H]1CN([C@H](C)CO)C(=O)c2cc(NS(=O)(=O)c3ccc(Cl)cc3)ccc2O[C@@H](C)CCCCO[C@H]1CN(C)C(=O)C1CCCCC1,nt,nt,-1,nt,nt
CC(C)OC(=O)c1cccnc1N1CCN(c2ccc(F)cc2)CC1,23861*,-3,nt,-2,-2
CC(C)(C)c1ccc(C(CC(=O)O)NC(=O)C23CC4CC(CC(C4)C2)C3)cc1 (stereo unspecified),3176,-7,2,-12,-4
Cc1cc([N+](=O)[O-])nn1CC(=O)N1N=C(C(F)F)CC1(O)C(F)F (stereo unspecified),2469,-2,-1,-4,-1
CC1C(c2ccccc2)C(C#N)(C#N)C2(C#N)C(=O)NC1(N)C2C (stereo unspecified),37669*,-10,2,-50,-29
CC1=NNC(=O)C1CCC(=O)N/N=C\c1ccccc1[N+](=O)[O-] (stereo unspecified),22394*,-1,nt,0,?
CCOc1ccc2cc(C#N)c(SCC(=O)N3CCC(C)CC3)nc2c1,23801*,2,nt,-2,-2
CCCOc1ccc(C2C(=O)N(C3CCCCCC3)CC(=O)N2Cc2ccco2)cc1OC (stereo unspecified),22488*,1,nt,0,0
COc1ccccc1-c1ccc(NC2CCCCC2)nn1,23544*,7,nt,-2,3
O=C(c1ccc(Cl)cc1)c1oc2ccccc2c1CS(=O)(=O)c1ccccc1,22160*,-4,2,1,0
Nc1c(S(=O)(=O)c2ccccc2)cnc2c(-c3ccc(F)cc3)cnn12,15012,-3,nt,6,4
Cc1ccc(S(=O)(=O)Nc2ccc3c(c2)C(=O)N([C@@H](C)CO)C[C@@H](C)[C@H](CN(C)C(=O)NC(C)C)O3)cc1,nt,nt,0,nt,nt
O=C(CSc1ncnc2c1oc1ccccc12)Nc1ccc2c(c1)OCCO2,17420*,-2,nt,-4,-4
CN1CCN(C(=O)C[C@H]2C=C[C@H](NS(=O)(=O)c3cccc(F)c3)[C@H](CO)O2)CC1,nt,nt,-1,nt,nt
COc1ccc(C(=O)NCCc2ccc(C)cc2)cc1OC1CCN(C(C)=O)CC1,5955,8,1,0,0
